Measurements taken from PubChem BioAssay (Tox21).
A number with no mark means an inactive call. A call without a number means that no potency is given here. The source made the active and inactive calls. Unless noted, calls come from the whole dose curve; as a rule, active = well fitted activation curve with a large enough effect in the repeat runs; inconclusive = weak or mixed curves; inactive = flat fitted curve, though single readings scatter.

Each molecule was assayed against Gonadotropin-releasing hormone receptor (Homo sapiens) (UniProt P30968) (assay: Human gonadotropin-releasing hormone receptor (GnRHR) small molecule agonists, calcium flux assay in GnRHR-HEK293 cells (AID 1920063; calls by dose curve; note: nearly all actives have a fitted effect of over 35% in size)). Conditions: calcium flux fluorescence, agonist mode; series mostly up to 57.6 µM.
Summary of the method: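 Calcium flux, agonist mode, human GnRHR stably integrated in HEK293; dye 1 h at 37 C before compound; Ex/Em=480/540 kinetic read, 3 min; 15 concentrations, triplicate.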
Potency is the fitted concentration of half-maximal effect.

Sequence of Gonadotropin-releasing hormone receptor (Homo sapiens) (P30968 whole entry, looked up): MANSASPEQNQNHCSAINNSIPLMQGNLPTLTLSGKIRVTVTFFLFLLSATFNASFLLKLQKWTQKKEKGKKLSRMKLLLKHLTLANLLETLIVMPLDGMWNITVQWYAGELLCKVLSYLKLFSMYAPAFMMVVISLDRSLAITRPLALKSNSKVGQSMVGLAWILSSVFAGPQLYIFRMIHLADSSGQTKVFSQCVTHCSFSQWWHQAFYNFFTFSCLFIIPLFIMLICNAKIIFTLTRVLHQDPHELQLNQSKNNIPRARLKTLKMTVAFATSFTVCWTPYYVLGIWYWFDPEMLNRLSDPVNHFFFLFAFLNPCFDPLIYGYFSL

SMILES | Potency | activity change
CC1(c2ccc(Oc3ccccc3)cc2)OC(=O)N(Nc2ccccc2)C1=O (stereo not given) | inactive | 
Oc1cc(Cl)cc(Cl)c1 | inactive | 
C=CC(=O)NCNC(=O)C=C | inactive | 
COc1ccc(C(c2ccc(OC)cc2)C(Cl)(Cl)Cl)cc1 | inactive | 
CC(C)N(C(=O)COc1nnc(C(F)(F)F)s1)c1ccc(F)cc1 | inactive | 
CCC(CC)(CNC(=O)CCCO)c1cccc(OC)c1 | inactive | 
Oc1cccc(Cl)c1 | inactive | 
CCOP(=S)(OCC)Oc1ccc(S(C)=O)cc1 (stereo not given) | inactive | 
O=c1[nH]c2ccccc2o1 | inactive | 
CN1C(=S)CN=C(c2ccccc2)c2cc(Cl)ccc21 | inactive | 
C=C(C)[C@H]1CN[C@H](C(=O)O)[C@H]1CC(=O)O | inactive | 
Oc1ccc(C2(c3ccc(O)cc3)c3ccccc3-c3ccccc32)cc1 | inactive | 
C[C@@H](N)[C@@H](O)c1ccccc1 | inactive | 
CC(C)(Cl)[N+](=O)[O-] | inactive | 
CC[C@H](C)[C@H]1O[C@]2(C=C[C@@H]1C)C[C@@H]1C[C@@H](C/C=C(\C)[C@@H](O[C@H]3C[C@H](OC)[C@@H](O[C@H]4C[C@H](OC)[C@@H](O)[C@H](C)O4)[C@H](C)O3)[C@@H](C)/C=C/C=C3\CO[C@@H]4[C@H](O)C(C)=C[C@@H](C(=O)O1)[C@]34O)O2 | inactive | 
Cc1ccc2nc3sc(=O)sc3nc2c1 |  | -0.0057% [at 11.8 µM, stronger effect = higher value]
CC1(C)CN=C(NN=C(/C=C/c2ccc(C(F)(F)F)cc2)/C=C/c2ccc(C(F)(F)F)cc2)NC1 | inactive | 
O=[N+]([O-])c1c(Cl)c(Cl)cc(Cl)c1Cl | inactive | 
CCCCCCCCCCCCN(C)C | inactive | 
CCCCN(CCCC)C(=S)[S-].CCCCN(CCCC)C(=S)[S-].[Zn+2] | 17.4 µM (active) | 

SMILES | Potency | activity change
CCN(CC)C(=S)[S-].CCN(CC)C(=S)[S-].[Zn+2] | 9.69 µM (active) | 
CC(Cc1ccc(O)cc1)NCC(O)c1cc(O)cc(O)c1 (stereo not given) | 0.0338 µM (active) | 
CC(Cc1ccc2c(c1)OCO2)NO (stereo not given) | inactive | 
CS(=O)(=O)c1ccc(C(=O)C2C(=O)CCCC2=O)c(Cl)c1COCC(F)(F)F | inactive | 
CC[C@@H](CO)NC(=O)[C@@H]1C=C2c3cccc4c3c(cn4C)C[C@H]2N(C)C1 | inactive | 
NC(=O)CS(=O)C(c1ccccc1)c1ccccc1 (stereo not given) | inactive | 
CCOP(=O)(OCC)Oc1cc(C)nc(C(C)C)n1 | inactive | 
CCOP(=S)(OCC)Oc1cc(C)nc(N(CC)CC)n1 | inactive | 
CNP(=O)(OC)Oc1ccc(C(C)(C)C)cc1Cl (stereo not given) | inactive | 
O=C1C(=O)c2cccc3cccc1c23 | inactive | 
N#Cc1cc(I)c(O)c(I)c1 | inactive | 
COC(=O)c1ccccc1S(=O)(=O)NC(=O)Nc1nc(C)nc(OC)n1 | inactive | 
c1csc(-c2ccc(-c3cccs3)s2)c1 | inactive | 
Cc1ccccc1OP(=O)(Oc1ccccc1C)Oc1ccccc1C | inactive | 
CCOP(=S)(S)OCC | inactive | 
CC(C)[C@H](C(=O)O[C@H](C#N)c1cccc(Oc2ccccc2)c1)c1ccc(Cl)cc1 | inactive | 
O=[N+]([O-])c1cccc2cccnc12 | inactive | 
Clc1cccc(SC2CCNCC2)n1 | inactive | 
CCCCC(CC)COC(=O)OOC(C)(C)C (stereo not given) | inactive | 
O=[N+]([O-])c1cc(C(F)(F)F)c(Cl)c([N+](=O)[O-])c1Cl | inactive | 

Each molecule was assayed against KiSS-1 receptor (Homo sapiens) (UniProt Q969F8) (assay: Human kisspeptin (KISS1R) small molecule agonists, calcium flux assay in KISS1R-HEK293 cells (AID 1920064)). Conditions: KISS1R-HEK293, calcium flux fluorescence, agonist; series mostly up to 76.8 µM.
Summary of the method: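 Triplicate 15-concentration series were applied to dye-loaded human KISS1R HEK293 cells, and agonist-evoked calcium fluorescence was captured for 3 min.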

Sequence of KiSS-1 receptor (Homo sapiens) (Q969F8 whole entry, looked up): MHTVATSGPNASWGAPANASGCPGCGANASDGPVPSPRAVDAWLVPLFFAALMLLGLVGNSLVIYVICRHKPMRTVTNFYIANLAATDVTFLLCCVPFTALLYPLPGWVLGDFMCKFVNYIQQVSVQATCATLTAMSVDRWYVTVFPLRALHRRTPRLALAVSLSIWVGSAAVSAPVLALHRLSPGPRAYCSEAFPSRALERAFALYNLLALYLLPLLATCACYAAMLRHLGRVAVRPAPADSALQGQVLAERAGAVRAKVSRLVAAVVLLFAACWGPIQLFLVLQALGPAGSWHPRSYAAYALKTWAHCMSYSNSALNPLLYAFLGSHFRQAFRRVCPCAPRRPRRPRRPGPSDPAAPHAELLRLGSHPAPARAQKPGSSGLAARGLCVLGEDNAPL

SMILES | Potency | activation
CC1(c2ccc(Oc3ccccc3)cc2)OC(=O)N(Nc2ccccc2)C1=O (stereo not given) | inactive | 
Oc1cc(Cl)cc(Cl)c1 | inactive | 
C=CC(=O)NCNC(=O)C=C | inactive | 
COc1ccc(C(c2ccc(OC)cc2)C(Cl)(Cl)Cl)cc1 | inactive | 
CC(C)N(C(=O)COc1nnc(C(F)(F)F)s1)c1ccc(F)cc1 | inactive | 
CCC(CC)(CNC(=O)CCCO)c1cccc(OC)c1 | inactive | 
Oc1cccc(Cl)c1 | inactive | 
CCOP(=S)(OCC)Oc1ccc(S(C)=O)cc1 (stereo not given) | inactive | 
O=c1[nH]c2ccccc2o1 | inactive | 
CN1C(=S)CN=C(c2ccccc2)c2cc(Cl)ccc21 | inactive | 
C=C(C)[C@H]1CN[C@H](C(=O)O)[C@H]1CC(=O)O | inactive | 
Oc1ccc(C2(c3ccc(O)cc3)c3ccccc3-c3ccccc32)cc1 | inactive | 
C[C@@H](N)[C@@H](O)c1ccccc1 | inactive | 
CC(C)(Cl)[N+](=O)[O-] | inactive | 
CC[C@H](C)[C@H]1O[C@]2(C=C[C@@H]1C)C[C@@H]1C[C@@H](C/C=C(\C)[C@@H](O[C@H]3C[C@H](OC)[C@@H](O[C@H]4C[C@H](OC)[C@@H](O)[C@H](C)O4)[C@H](C)O3)[C@@H](C)/C=C/C=C3\CO[C@@H]4[C@H](O)C(C)=C[C@@H](C(=O)O1)[C@]34O)O2 | inactive | 
Cc1ccc2nc3sc(=O)sc3nc2c1 |  | -1.66% [at 15.8 µM]
CC1(C)CN=C(NN=C(/C=C/c2ccc(C(F)(F)F)cc2)/C=C/c2ccc(C(F)(F)F)cc2)NC1 | inactive | 
O=[N+]([O-])c1c(Cl)c(Cl)cc(Cl)c1Cl | inactive | 
CCCCCCCCCCCCN(C)C | inactive | 
CCCCN(CCCC)C(=S)[S-].CCCCN(CCCC)C(=S)[S-].[Zn+2] | inactive | 

SMILES | Potency | activation
CCN(CC)C(=S)[S-].CCN(CC)C(=S)[S-].[Zn+2] | 19.3 µM (active) | 
CC(Cc1ccc(O)cc1)NCC(O)c1cc(O)cc(O)c1 (stereo not given) | inactive | 
CC(Cc1ccc2c(c1)OCO2)NO (stereo not given) | inactive | 
CS(=O)(=O)c1ccc(C(=O)C2C(=O)CCCC2=O)c(Cl)c1COCC(F)(F)F | inactive | 
CC[C@@H](CO)NC(=O)[C@@H]1C=C2c3cccc4c3c(cn4C)C[C@H]2N(C)C1 | inactive | 
NC(=O)CS(=O)C(c1ccccc1)c1ccccc1 (stereo not given) | inactive | 
CCOP(=O)(OCC)Oc1cc(C)nc(C(C)C)n1 | inactive | 
CCOP(=S)(OCC)Oc1cc(C)nc(N(CC)CC)n1 | inactive | 
CNP(=O)(OC)Oc1ccc(C(C)(C)C)cc1Cl (stereo not given) | inactive | 
O=C1C(=O)c2cccc3cccc1c23 | inactive | 
N#Cc1cc(I)c(O)c(I)c1 | inactive | 
COC(=O)c1ccccc1S(=O)(=O)NC(=O)Nc1nc(C)nc(OC)n1 | inactive | 
c1csc(-c2ccc(-c3cccs3)s2)c1 | inactive | 
Cc1ccccc1OP(=O)(Oc1ccccc1C)Oc1ccccc1C | inactive | 
CCOP(=S)(S)OCC | inactive | 
CC(C)[C@H](C(=O)O[C@H](C#N)c1cccc(Oc2ccccc2)c1)c1ccc(Cl)cc1 | inactive | 
O=[N+]([O-])c1cccc2cccnc12 | inactive | 
Clc1cccc(SC2CCNCC2)n1 | inactive | 
CCCCC(CC)COC(=O)OOC(C)(C)C (stereo not given) | inactive | 
O=[N+]([O-])c1cc(C(F)(F)F)c(Cl)c([N+](=O)[O-])c1Cl | inactive | 
